BH1578 lux ind: inducers of Vibrio cholerae quorum light production without autoinducers, primary screen, BH1578 luxS cqsA deficient, single point | 0.16% of 350,000 active | activation, % at 18.7 µM | V. cholerae BH1578 lux reporter, luminescence, 6 h; in the data active = activation mostly above about 9.7%, no sharp cut-off
GDH-TPI counter-1: GDH-TPI coupling enzyme inhibitors, primary screen, artefact control for M. tuberculosis FBA inhibitor project, biochemical, absorbance, full deck. GDH-TPI coupled enzyme counterscreen, NADH absorbance. inhibition, % at 4.8 µM. 1.2% of 360,000 active. AID 588335, 2011; in the data active = inhibition above about 30%;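 note: 0% = DMSO wells and 100% = wells lacking the enzyme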
CCHFV vOTU inh: CCHFV vOTU protease inhibitors, primary screen, biochemical, Pep-AMC substrate, fluorescence. inhibition, % at 11.5 µM. Crimean-Congo hemorrhagic fever virus L polyprotein viral ovarian tumor (vOTU) protease …. 0.55% of 370,000 active; in the data active = inhibition above about 30%; note: 0% = vehicle wells with enzyme and 100% = no enzyme wells
Mtb FBA inh: Mtb FBA enzyme inhibitors, primary screen, biochemical, fluorescence, strain H37Rv. Fructose-bisphosphate aldolase (Mycobacterium tuberculosis (strain ATCC 25618 / H37Rv)), …. purified M. tuberculosis FBA, fluorescence read-out. inhibition, % at 1 µM. 2.3% of 360,000 active. AID 588726, 2011;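 note: 0% = vehicle and 100% = reference inhibitor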
Target sequence (P9WQA3 whole entry, looked up): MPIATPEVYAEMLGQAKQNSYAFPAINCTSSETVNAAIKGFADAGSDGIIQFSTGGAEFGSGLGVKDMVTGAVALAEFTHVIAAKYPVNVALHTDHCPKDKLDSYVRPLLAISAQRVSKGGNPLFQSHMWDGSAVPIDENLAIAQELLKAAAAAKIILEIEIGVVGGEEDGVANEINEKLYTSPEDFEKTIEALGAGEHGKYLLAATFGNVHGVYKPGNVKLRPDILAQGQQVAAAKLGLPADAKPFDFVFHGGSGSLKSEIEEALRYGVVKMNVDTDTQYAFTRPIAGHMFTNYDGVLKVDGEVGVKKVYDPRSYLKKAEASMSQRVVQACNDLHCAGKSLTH
Mtb FBA inh conf: M. tuberculosis aldolase blockers, biochemical, fluorescence, strain H37Rv, confirmation; 78% of 5,600 active; inhibition, % at 1 µM; purified M. tuberculosis FBA, fluorescence read-out; shares compounds with Mtb FBA inh;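 note: 0% = vehicle wells and 100% = reference inhibitor wells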
GDH-TPI counter-2: GDH-TPI coupling enzyme inhibitors, artefact control for M. tuberculosis FBA inhibitor project, biochemical, fluorescence, high throughput; shares compounds with Mtb FBA inh; GDH-TPI coupled enzyme counterscreen; inhibition, % at 1 µM; 81% of 5,600 active; AID 652141, 2013; in the data active = inhibition above about 10%
GDH-TPI dose: GDH-TPI coupling enzyme inhibitors, dose response, artefact control for M. tuberculosis FBA inhibitor project, biochemical, fluorescence, IC50 | shares compounds with Mtb FBA inh | AID 652145, 2013 | GDH-TPI coupled enzyme assay, artifact counterscreen | 79% of 170 active | IC50, µM; call rule not given here
* = called active by the depositor; i = inactive; / = no result given; + = active, no number. Hits are enriched below; roughly 3.9% of the tested compounds scored in any of these assays. Cut-off read from the data, not from the text of the source, unless noted: active = inhibition above about 27%; inactive = the rest.

SMILES	BH1578 lux ind	GDH-TPI counter-1	CCHFV vOTU inh	Mtb FBA inh	Mtb FBA inh conf	GDH-TPI counter-2	others
CCN(CCCNC(=O)c1cc2c(-c3cccc(OC)c3)nn(C)c2s1)Cc1ccccc1	i	5	-5	53*	39*	43*
CC1(C)Oc2ccc3ccc(=O)oc3c2/C(=C/O)C1=O	i	20	-21	44*	153*	119*
COc1cc(NC(=O)c2ccc(-c3cn[nH]c3)c3ccoc23)cc(OC)c1OC	0	13	17	0	/	/
NC(=O)Cc1nc(-c2ccc([N+](=O)[O-])cc2)cs1	-1	13	3	-3	/	/
Cn1c(=O)c2cc(NC(=S)NC3CCCCC3)ccc2n1-c1ccccc1	i	1	5	42*	76*	81*
COc1ccc(C(=O)N2N=C(c3cccc(NS(C)(=O)=O)c3)CC2c2cccs2)cc1 (stereo not drawn)	-18	17	-2	13	/	/
CCOC(=O)c1ccc(N2Cc3ccccc3C2=NC(=O)c2cccc([N+](=O)[O-])c2)cc1	0	22	-1	6	/	/
O=c1oc2cc(OCCO)ccc2c2c1CCCC2	-1	5	-34	60*	74*	57*
CCOC(=O)N1CCN(C(=O)COC(=O)c2oc3ccc(OC)cc3c2C)CC1	i	-1	-25	48*	+	+
CCOc1ccc(C(=O)Nc2ccc(N3CCN(C(=O)c4ccco4)CC3)cc2)cc1Br	3	10	-1	3	/	/
COCCNC(=O)Cc1c(C)c2c(cc(C)c3c(C(C)(C)C)coc32)oc1=O	-1	12	-23	43*	70*	65*
N#Cc1c(F)cccc1N1CCC(C#N)CC1	i	6	-21	31*	154*	115*
Cc1nc(OCc2ccccc2)c2ccccc2n1	-1	12	6	7	/	/
O=C(CN(Cc1ccco1)S(=O)(=O)c1ccccc1)N/N=C/c1ccccc1C(=O)O	0	-1	7	0	/	/
CCOC(=O)C1CCCN(C(=O)c2cccc(S(=O)(=O)NCc3ccccc3)c2)C1 (stereo not drawn)	-1	13	-7	0	/	/
Cc1nc2nc(-c3ccco3)nn2c(C)c1Cl	i	10	-17	38*	37*	35*
CNS(=O)(=O)c1cc(S(=O)(=O)NC)c2cccc3c2c1NC3=O	0	23	-38	31*	92*	77*
CCOc1ccc2[nH]c3c(NCCC(C)C)ncnc3c2c1	i	0	-44	49*	6	-6
COc1cc2nc(N3CCN(C(=O)C4COc5ccccc5O4)CC3)nc(N)c2cc1OC (stereo not drawn)	i	18	-57	85*	148*	110*
COCCCNC(=S)N1CCN(C(=O)c2ccco2)CC1	-2	-2	-16	-7	/	/
O=C(Nc1ccc(S(=O)(=O)N2CCCCCC2)cc1)c1ccco1	-2	2	7	-1	/	/
COc1ccccc1-c1cc2c(c3c1ccn3C)C1CCC2O1 (stereo not drawn)	/	/	-13	73*	127*	104*
CCOC(=O)c1cccc(OC(=O)CCNC(=O)c2ccc(Cl)cc2)c1	i	1	10	-1	/	/
O=C1NCCc2c1[nH]c1ccc([N+](=O)[O-])cc21	0	8	-4	-1	/	/
Cc1ccsc1C1C(C#N)=C(N)OC2=C1C(=O)CCC2 (stereo not drawn)	0	28	-9	-1	/	/
SMILES	BH1578 lux ind	GDH-TPI counter-1	CCHFV vOTU inh	Mtb FBA inh	Mtb FBA inh conf	GDH-TPI counter-2	others
CN(C)C(=O)c1c(-c2ccccc2)oc2ccc(O)cc12	-4	7	-16	18	/	/
N#Cc1cc2c(ccc3ccccc32)oc1=O	i	1	-57	73*	168*	141*
COc1ccc2oc(C(=O)OCC(=O)N3CCC(C)CC3)c(C)c2c1	-1	12	-13	44*	9	1
CN1CCC(OC(c2ccccc2)c2ccccc2)CC1	6	-3	1	0	/	/
COc1ccc2cc(C(=O)C3CCCN(Cc4cccc(C)n4)C3)ccc2c1 (stereo not drawn)	i	3	-103	29*	47*	40*
CCc1ccc(C2=NN(CCC(=O)NC3CCCCCC3)C(=O)CC2)cc1	0	4	16	-3	/	/
Clc1cccc(-c2ccc(-c3nc4ccccn4c3NCc3ccccc3)cc2)c1	-2	15	8	40*	152*	117*
CCOC(=O)NN1C(=O)c2ccccc2NC12CCCC2	0	5	-94	59*	163*	139*
COc1cc(-c2nc(CCNC(=O)c3ccco3)cs2)cc(OC)c1OC	0	-1	-9	37*	139*	112*
O=C1NC(c2ccc(O)cc2)Nc2ccccc21 (stereo not drawn)	-2	7	-61	37*	39*	34*
O=C1NC(c2ccc(Cl)c([N+](=O)[O-])c2)Nc2ccccc21 (stereo not drawn)	i	3	-6	-1	/	/
Cc1ccc2c(c1)-c1nc3ccccc3cc1C2=NC1CCCCC1	0	7	4	4	/	/
Cc1ccc(C)c(NC(=O)CCN2CCCCC2)c1	0	-5	-14	-1	/	/
O=C(Cc1ccccc1)Nc1cccc(C(=O)O)c1O	i	5	0	76*	82*	49*
CCCCNC(=O)CC1N=C2c3ccccc3N=C(SCC(=O)Nc3cccc(C)c3)N2C1=O (stereo not drawn)	i	10	6	4	/	/
CC(O)Cn1nc([N+](=O)[O-])nc1N (stereo not drawn)	0	0	27	31*	180*	153*
CNC(=O)c1cc2cc(OC)ccc2oc1=N	0	6	-58	54*	28*	16*

Compound activity (PubChem BioAssay)
